HCMV antiviral = blocks human cytomegalovirus replication; AID 1259415; activity change, negative = inhibition, % at 57.5 µM; hit rate 4.5% among 410,000; HFF cells, HCMV-luciferase reporter, 72 h; active compounds read low; in the data active means activity change below about -60%; inconclusive means no clear call, values can overlap the other calls; inactive means above about -39%
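Screen run at 2 compound doses on HFFs infected with reporter HCMV, MOI 1 PFU/cell. Luciferase activity from cell lysates at 72 h post infection gave inhibition relative to buffer-only and Salinomycin wells.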
HCV inhibitor = blocks hepatitis C virus | Huh7.5.1 HCVcc-Cre infection, luciferase reporter, 44 h | Potency, µM (top dose mostly 41.8 µM), actives largely listed as inhibitors | hit rate 3.4% among 340,000; active means well fitted inhibition curve with a large enough effect; inconclusive means small, poorly fitted or top-dose-only effect, or another doubt; inactive means no such curve, though single readings can be large or run the other way
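Cells (1,000/well) were plated 4 h before compound, then infected with HCVcc-Cre virus (~0.5 moi). After 44 h further culture, infection was read as luciferase luminescence following a 15 min substrate incubation at room temperature.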
Vaccinia Venus = inhibitors of vaccinia virus (Venus reporter). Potency, µM (titrated, usually from 36.5 µM), most hits filed as inhibitors. hit rate 0.46% among 330,000. Vaccinia virus Venus reporter expression, fluorescence. AID 720580; calls by dose curve; tested in A549 cells; further: nearly all actives have a fitted effect of over 30% in size
FMDV antiviral = blocks foot and mouth disease virus; FMDV antiviral cell-based qHTS; Potency, µM (titrated, usually from 57.9 µM), hits mostly inhibitors; hit rate 1.2% among 410,000; AID 1159524; calls by dose curve; tested in HEK293T cells; further: read-out not given here; nearly all actives have a fitted effect of over 45% in size
VACV mCherry inh = vaccinia inhibition (mCherry reporter). Vaccinia virus mCherry reporter infection, fluorescence. Potency, µM (titrated, usually from 36.5 µM), usual class: inhibitors. hit rate 0.63% among 310,000. AID 720579; calls by dose curve; tested in A549 cells; further: nearly all actives have a fitted effect of over 35% in size
Hits are given with their value; - = inactive; ? = inconclusive; . = no result given; ! = not confirmed by another sample; [ ] = another dose, or the depositor's remark. Rows were chosen to be rich in hits. Some 7.3% of all compounds tested hit in one or more screens of this group.

SMILES | HCMV antiviral | HCV inhibitor | Vaccinia Venus | FMDV antiviral | VACV mCherry inh
COCC(C)N1CCC(n2nccc2NC(=O)c2ccccc2Cl)CC1 (configuration not stated) | - | - | - | - | -
Cc1ccc(OCC(=O)Nc2ccccc2C(=O)OCc2cc(=O)n3ccsc3n2)cc1C | - | . | - | - | -
Cc1cccc(CNCCc2c[nH]c3ccccc23)c1 | -99.2 | ? | - | - | ?
C/C(=N\NC(=O)c1ccccc1-n1cccc1)c1ccccn1 | -99 | . | ? | ? | ?
COC(=O)CCCCCN1C(=O)NC(c2ccccc2)C(C(=O)OCc2ccccc2)=C1C (configuration not stated) | - | - | - | 28µM | -
CC(=O)N1c2ccc(C)cc2Sc2c1ccc1ccccc21 | -61.5 | - | - | - | -
Cc1ccc(C)c(CN2C(=O)c3ccccc3S(=O)(=O)c3ccc(C(=O)N4CCc5ccccc54)cc32)c1 | - | . | - | - | -
CC1CCCC(N2CCN(S(=O)(=O)c3ccccc3)CC2)C1 (configuration not stated) | - | - | - | - | -
CCCCCn1c(N)c(-c2nc3ccccc3s2)c2c([N+](=O)[O-])nn(CC)c(=O)c21 | - | 11.2µM | . | - | .
Cc1ccc([N+](=O)[O-])cc1-c1ccc(/C=N/NC(=O)c2cc3c(ccc4ccccc43)o2)o1 | - | ? | - | - | .
CS(=O)(=O)N1CCc2cc(C(=O)Nc3ccc(Br)cc3)ccc21 | - | ? | . | - | .
O=C(COC(=O)CNC(=O)c1ccccc1)NC(=O)NC1CCCCC1 | - | - | - | - | -
O=C(O)c1ccc(N/N=C/c2ccc(C(F)(F)F)cc2)cc1 | - | - | - | ? | -
CCN(CC)CCn1c2c(c(SCC(=O)Nc3ccc(C)c(F)c3)nc1=O)CCC2 | -98.6 | -[8.37 µM] | - | - | -
CCN(CC)CCNC(=O)c1ccc(NC(=O)c2cccc(S(=O)(=O)N3c4ccccc4CC3C)c2)cc1 (configuration not stated) | - | 11µM | . | - | .
CCC(C)n1c(=N)c(C(=O)NCc2ccco2)cc2c(=O)n3cc(C)ccc3nc21 (configuration not stated) | - | . | - | - | -
COc1ccc(C(=O)O/N=C(\N)Cc2ccc(Cl)c(Cl)c2)cc1OC | - | 22µM | ? | ? | ?
Cc1ccc(C(=O)N/C(=C\c2ccc(-c3cccc([N+](=O)[O-])c3)o2)C(=O)NCCCN2CCOCC2)cc1 | -62 | 10µM | . | - | .
CCN1CCN(CC(=O)N2N=C(c3cccs3)CC2c2ccc(OC)c(OC)c2)C(=O)C1=O (configuration not stated) | - | - | - | - | -
O=C(c1ccc(N2C(=O)c3ccccc3C2=O)cc1)N1CCN(S(=O)(=O)c2ccccc2F)CC1 | - | . | - | ? | -
Cc1ccccc1Cn1c(=O)n(Cc2ccco2)c(=O)c2sc3ccccc3c21 | -69 | . | - | - | -
CCCCC(=O)NC(c1cccc([N+](=O)[O-])c1)c1c(OC(C)=O)ccc2ccccc12 (configuration not stated) | ? | ? | ? | ? | 28µM
Cn1c(=O)n(C)c2cc([N+](=O)[O-])c(N3CCN(C(=O)c4cccc(Cl)c4)CC3)cc21 | ? | ? | - | 35µM | -
CC(NCc1ccc(-c2ccccc2)cc1)C(O)c1ccccc1 (configuration not stated) | -101 | ? | ? | ? | -
CC1=C(C(=O)Nc2ccccc2)C(c2ccc(C)cc2)N=C(Nc2nc3ccccc3o2)N1 (configuration not stated) | -66.7 | - | ? | - | ?
SMILES | HCMV antiviral | HCV inhibitor | Vaccinia Venus | FMDV antiviral | VACV mCherry inh
COc1cc2c(cc1OC)C1CC(=O)C(CC(C)C)CN1CC2 (configuration not stated) | -62 | . | - | - | -
CN(C)/C=N/C(=S)Nc1ccc(Cl)cc1Cl | - | 14µM | - | - | -
O=C(NCc1ccccc1F)Nc1nnc([C@H]2C[C@H](O)[C@@H](CO)O2)s1 | -93 | . | - | - | -
O=C(O)c1cnn(-c2ccccc2)c1C(F)(F)F | -79.7 | - | - | - | -
Cc1[nH]c2ccccc2c1/C=N/NC(=O)c1cccc(Br)c1 | . | - | - | - | -
COc1ccc(CC(N)c2csc(NC(=O)Nc3ccc(OC)cc3)n2)cc1 (configuration not stated) | - | . | - | - | -
COc1cc2c(cc1OC)CN(c1ccc([N+](=O)[O-])cc1C#N)CC2 | ? | ? | - | 32µM | -
C=C[C@@H]1c2c(F)cccc2N(S(=O)(=O)c2ccc(C)cc2)[C@H](c2ccc(OC(C)=O)cc2)C1(C#N)C#N | - | 22µM | ? | - | ?
CC(=O)Nc1ccc2nc(NC(=O)c3ccco3)sc2c1 | - | - | . | - | .
Cc1ccc(NC(=O)C2CCN(S(=O)(=O)c3c(C)noc3/C=C/c3cccs3)CC2)cc1F | ? | . | - | ? | -
COc1ccc(N(Cc2ccccc2)N=O)cc1 | - | - | - | - | -
